In the supplement of paper PMC6555819:

Tests used:
Experiment in all cases: PBM binding z-score (relative to random genomic background probes); higher = stronger binding; sequences stand for … in GC…GCGATTGACAGCGTAGAATGAAGG
[1] = system: RARb homodimer (NR concentration 270 nM)
Summary of the method: (§1)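 Binding z-scores take random background probes as their reference. They come from custom Agilent 4×180K protein-binding microarrays incubated 1 h with ligand-free nuclear receptor dimers, with antibodies against each partner (one per run) detecting binding. Scanned fluorescence was regression-normalized.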

[2] = system: RARg:RXRa (NR concentration 270 nM, RXRa partner concentration 90 nM)
Summary of the method: as §1

[3] = system: RARg homodimer (NR concentration 270 nM)
Summary of the method: as §1

[4] = system: RXRa DBDmut IVT, anti-RXR (DBD mutation: RXRa K156A/R161A, NR concentration 90 nM)
Summary of the method: as §1

[5] = system: RXRa homodimer (NR concentration 180 nM)
Summary of the method: as §1

[6] = system: THRa:RXRa (NR concentration 90 nM, RXRa partner concentration 90 nM)
Summary of the method: as §1

[7] = system: THRa homodimer (NR concentration 90 nM)
Summary of the method: as §1

[8] = system: VDR homodimer (NR concentration 270 nM)
Summary of the method: as §1

Sequence	PBM binding z-score [1]	PBM binding z-score [2]	PBM binding z-score [3]	PBM binding z-score [4]	PBM binding z-score [5]	PBM binding z-score [6]	PBM binding z-score [7]	PBM binding z-score [8]
ATCTCTAGGTAAAGACAGTTCAGTGAATGCAAAT	0.886	0.452	0.798	0.247	0.363	1.05	0.425	1.14
CCAATTAGTTGACCATAAGGGCAACCGAAGCTCG	2.16	1.22	1.02	0.647	0.634	1.98	1.5	0.962
GATACAGGGTCAGTTAGAGGCCAGAGTATGGAAA	3.21	5.99	4.52	1.88	3.67	2.73	0.565	1.51
TCTTGTAGATCAAAGGCTAAGAAAGCCGAAGCCT	-0.521	-0.216	-0.29	0.467	0.315	-0.446	-0.464	-0.345
CATACAGGGTCACCTAGGCCAGAGTAGGGACGGC	3.71	5.53	5.52	2.15	6.27	3.65	1.57	2.32
CGTCCAAGGTCAATGGTCAGTGAAGAGATGACGG	4.04	5.46	6.07	3.36	4.67	3.6	2.11	2.25
CCAAGCAGGCCAGGGTCACTCAAGCATTTCGCTT	2.75	3.16	2.36	0.375	3.22	3	1.15	1.51
CCTTACGGGTCACTACAGGTTATAGCATCGGAGT	3.27	4.6	4.47	1.7	4.64	4.19	-0.0959	1.31
CCTAGCAGGCCAGGGTCACTCGAGCATTTCGCTT	2.57	3.06	2.18	0.188	3.57	2.83	0.909	1.33
CAAACTAGGTCCAGAGGTCAAAGTCCGCTTCCCG	4.66	5.31	4.62	2.53	6.34	3.75	1.72	4.18
TCATATAGGTAAAAGATGAAAGTCGGTGTGGTAA	-0.433	0.301	0.223	1.73	0.923	0.0309	0.103	-0.0575
CGTCCAAGGTCCGAGAGGTCAGTGAATGCCGAGT	3.86	3.1	3.53	1.19	2.4	2.67	1.18	2.95
GTTTACGGGTCAAAGGTTATAGCATGAATAGAAT	3.41	6.91	5.26	2.06	9.23	3.94	0.0413	1.99
CCTACTGTGCCAAAGGTCATTGATTCCAATGCTC	4.59	5.61	5.21	2.09	6.46	3.46	1.72	3.37
TGTCAAAGTTCAAAGGTATCGTAAGTATCCACAC	3.71	5.75	6.26	4.47	6.28	2.56	-0.19	4.53
CAAACTAGGTCACGAAATGTCAAAGTCGAATGAC	3.6	4.86	5.58	2.02	3.79	3.51	1.5	1.1
AGTCAAACTTCATCTAGGTAACGTAAGATATGCT	-0.47	-0.19	0.544	0.281	0.109	0.484	0.329	-0.372
AGTCAAAGTTCATCTAGTTAACGTAAGATATGCT	3.73	5.37	5.78	4.8	4.19	2.13	-0.607	5.21
ATCTCGAGGTAAAGTTCAGTGAAAGATCGATAGA	2.23	2.68	2.72	0.929	1.7	1.71	-0.0248	1.71

Sequence	PBM binding z-score [1]	PBM binding z-score [2]	PBM binding z-score [3]	PBM binding z-score [4]	PBM binding z-score [5]	PBM binding z-score [6]	PBM binding z-score [7]	PBM binding z-score [8]
ATCTCTAGGTAACAAGTTCAGGGAAAGAGAGGAC	1.98	1.77	1.62	1.06	1.23	1.85	1.01	2.78
TGTCAAAGTTCAAAGGTAACATAAGTATCCACAC	3.83	6.56	6.03	4.43	6.86	3.53	0.27	4.17
CCTTACGGGTCACTGCCAGGTTATAGCATTTGGA	3.13	5.43	4.16	1.46	4.62	3.4	0.811	1.47
GCGACTGGGGCATCAGCATGTTACCATAACTTAA	0.222	0.263	0.143	0.363	0.217	0.125	-0.404	-0.64
ACAGACAGGTGATGAAGGTAACTCGGGCTATCAT	0.556	0.166	0.396	-0.159	0.351	0.765	0.0589	-0.217
ATACCAAGGTGATCGTGAGGTCGTTTATACTAAC	1.98	2.29	1.01	1.06	1.36	3.56	2.59	3.5
CCAACTAGGTCACAGAGGTCAAAGTCCGTGCGTA	5.91	7.44	8.06	3.39	7.77	4.66	3.24	6.85
AGTCAAAGTTCAGGACGAGGTAACGTACAGCACG	3.47	4.77	4.74	2.99	2.92	3.9	1.82	2.1
GCTTGTAGATCGAGGTTAAGAAAGACTAAGCTAA	0.303	0.377	0.00467	0.166	1.04	1.38	-0.253	-0.273
GCGACTGGGGCAAAGCAAGTTACCATAAGGTTGG	0.158	0.0953	0.244	-0.247	0.26	0.526	-0.346	-0.341
GCAGACAGGTGAAACGCAGGTAACGCAGGGTGGC	0.284	1.13	0.47	-0.945	0.641	1.51	-0.416	-0.757
CTCGAAAGGTCGGTTGAGGTTAGTATACGGATAA	2.64	3.18	3.08	1.15	2.6	4.85	0.58	0.818
TCTAGTTCGTCAAAGGTCACACACTCGAAATGCG	4.99	6.46	6.31	2.95	6.75	4.64	2.53	3.49
TAGCCTAGGTCATTCAGGGGCCAGTATAGAAAGC	3.29	6.13	4.44	1.6	2.84	3.45	0.509	1.32
TCGAGTAGGTTACGAATGGGGCATTCAGCTTTCT	0.29	0.904	0.405	0.441	0.67	-0.0841	-1.13	-0.811
CCTATTTGTTGACCATAAGGGCAACCGAAGCTCG	2.18	0.901	1.09	0.849	0.768	1.78	1.89	0.782
TCATATAGGTAAAAGGTGGAAGTCGGTGTGGTAA	0.589	0.466	-0.0176	1.55	1.54	0.305	0.294	0.281
GCTAGTTGGTCAGTGAAAGGTCACACACCGGTCG	4.96	5.66	4.94	0.305	5.62	3.42	1.71	1.73
ACTATTAGTTGACTTAGGGCAACGGATACGACGC	0.939	0.643	1.01	0.466	0.497	1.47	0.279	-0.0346

Sequence	PBM binding z-score [1]	PBM binding z-score [2]	PBM binding z-score [3]	PBM binding z-score [4]	PBM binding z-score [5]	PBM binding z-score [6]	PBM binding z-score [7]	PBM binding z-score [8]
ACTAGTTGGTCAGCTGAGGTCAGACACAATTCGG	3.88	2.85	3.57	0.548	2.51	4.56	3.42	1.76
AGAATGAGGTTATACGGAGATCAGGGAAGAAAGT	1	1.95	1.1	1.68	2.26	2.33	0.836	0.95
GGAACGAGGGCAAATTTGATAGCATCTGTCGACG	0.969	1.06	1.73	2.41	0.93	0.959	-0.432	0.807
TCGAGTAGATTAGTCGGGGCATTCAGCCAACATA	-0.464	-0.658	-0.665	0.38	-0.393	-0.269	-0.485	-0.548
GCAGACAGGTGAAACGCAGGAAACTCAGGGTGGC	0.0136	0.246	0.0798	-0.424	0.715	0.142	-0.634	-0.569
GCATATAGGTGATACAAGGTGAAAGTCCGATTGT	0.997	0.873	0.702	0.341	0.856	4.24	0.943	0.0464
TCTTGTAGATGAGCAGGTTAAGAAAGCTGGCCAA	-0.681	-0.327	-0.525	-0.188	0.00792	-0.277	-0.72	-0.433
GCGACTGGGGCATCAGCACGTTACCATAACTTAA	0.000503	0.0207	0.311	0.239	0.0852	-0.219	-0.089	-0.335
CCAACTAGGTCACCGGAAGGTCAAAGTCCGCATG	5.63	8.38	7.43	2.32	7.28	4.43	3.16	3.75
ACTACTAGTTGAGACGAGGGCAACCGATAGGTTG	1.18	0.816	0.767	0.00344	0.506	2.46	0.219	0.599
TCTAGTTTGTCAAAGGTCACACACTCGAAATGCG	4.86	6.06	5.71	2.14	6.98	4.07	1.98	2.58
CCGATTGGGGCAAGGTTACCATAACGCACAGCCA	1	1.02	1.3	0.17	1.09	1.2	0.241	-0.398
ACAAACAGGTGATGAAGGTAACTCAGGCTATCAT	0.731	0.443	0.626	0.298	0.602	1.19	0.203	0.203
AATAGCAGGCCAAGTTTGGGTCACTCAAACAAAG	2.31	2.53	1.67	-0.564	0.964	2.63	0.748	0.388
CCAACTGGGGCAAGGTTACCATAACGCACAGCCA	1.51	0.917	1.56	-0.0848	1.13	1.4	0.42	-0.0492
CCTAGTTGGTAAGGAGGTCACACACCGGATATGA	3.85	3.75	3.06	0.539	4.06	3.44	2.35	2.37
ATATCTAGGTAAGACTCAGTTCAGTGAAGAACGC	0.918	0.275	0.108	0.525	0.354	0.631	0.604	1.41
ACTAACGGGTCAACGAGGTTATAGCACGCGTATA	3.41	5.03	4.5	1.94	5.17	3.81	1.03	3.56
